Here are results for ten molecules from PubChem BioAssay (NCI).

About 79,000 compounds went through this panel and 15% of them were active in at least one assay; those are over-represented in the sample as a whole. Values without a mark were called inactive. Active and inactive are the calls of the source. No stated cut-off is given here; in the data, active means growth inhibition above about 70%; inactive means the rest.

The nature of experiment [1]: NCI Yeast Anticancer Drug Screen. Data for the rad50 strain (AID 155).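 Further: 0% = growth of vehicle-only cultures of the same strain.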 The following applies: S. cerevisiae rad50 strain growth inhibition, active compounds read high. A digest of the protocol: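 Relative growth inhibition (compound vs vehicle) was measured in yeast with a defined repair-gene alteration.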
Experiment [2] in a line: NCI Yeast Anticancer Drug Screen. Data for the mec2-1 strain (AID 157). The settings on record: S. cerevisiae mec2-1 strain, active compounds read high. A digest of the protocol:
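Vehicle-treated cultures served as reference for growth inhibition of compound-exposed mec2-1 yeast.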

Experiment [3] in a line: NCI Yeast Anticancer Drug Screen. Data for the sgs1 mgt1 strain (AID 161).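 Further: 0% = growth of cultures given vehicle only.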 The following applies: S. cerevisiae sgs1 mgt1 strain, active compounds read high. In a few lines:
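Genetically altered yeast, compound exposure, growth inhibition relative to vehicle.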

The nature of experiment [4]: NCI Yeast Anticancer Drug Screen. Data for the cln2 rad14 strain (AID 165).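 Further: 0% = growth equal to vehicle treated cultures.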 The settings on record: S. cerevisiae cln2 rad14 strain, active compounds read high. A digest of the protocol:
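Each compound was tested on cln2 rad14 yeast. Inhibition of growth was calculated against vehicle-exposed controls.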

The nature of experiment [5]: NCI Yeast Anticancer Drug Screen. Data for the bub3 strain (AID 167). The settings on record: S. cerevisiae bub3 mutant strain, active compounds read high. In a few lines: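 Screening used yeast with an engineered genetic alteration affecting cell cycle control. Compound-exposed cultures were compared with vehicle cultures, and reduced growth was taken as inhibition.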
Experiment [6] in a line: NCI Yeast Anticancer Drug Screen. Data for the mlh1 rad18 strain (AID 175). The settings on record: S. cerevisiae mlh1 rad18 strain growth inhibition, active compounds read high. In a few lines: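 Vehicle-treated cultures served as the reference for growth inhibition in a yeast strain carrying DNA damage repair alterations exposed to each compound.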
Where [7] appears, read: at 5.0 µM (retest, dose inferred, filed as 0.5).
The mark [8] stands for this setting: at 50.0 µM (retest, dose inferred, filed as 5.0).

Regarding `CCN(CC)CCOC(=O)Cc1cccc2c(=O)cc(-c3cccs3)oc12`, the growth inhibition was 18% in experiment [1] (setting [7]); 17% in experiment [1] (setting [8]); 18.7% in experiment [1] (at 50.0 µM); 9% in experiment [2] (setting [7]); 16% in experiment [2] (setting [8]); -9.35% in experiment [2] (at 50.0 µM). The growth inhibition was 14% in experiment [3] (setting [7]); 18% in experiment [3] (setting [8]); -16.4% in experiment [3] (at 50.0 µM); 17% in experiment [4] (setting [7]); 17% in experiment [4] (setting [8]); 8.25% in experiment [4] (at 50.0 µM). In addition, the growth inhibition in experiment [5] (setting [7]) is 4%; in experiment [5] (setting [8]), 14%; in experiment [5] (at 50.0 µM), -20.6%; in experiment [6] (setting [7]), 10%; in experiment [6] (setting [8]), 16%; in experiment [6] (at 50.0 µM), -36%.

Consider `COc1ccc(CC2C(=O)NC(C)C(=O)N(C)C3Cc4ccc(cc4)Oc4cc(ccc4O)CC(C(=O)NC(C)C(=O)NC(C)C(=O)N2C)N(C)C3=O)cc1` (stereo not given), for which the growth inhibition in experiment [1] (setting [7]) is -6%; in experiment [1] (setting [8]) it was 54%; in experiment [1] (at 50.0 µM), 61.1%; in experiment [2] (setting [7]) it was 25%; in experiment [2] (setting [8]) it was 64%; in experiment [2] (at 50.0 µM), 39.8%. Moreover, the growth inhibition in experiment [3] (setting [7]) is 25%; in experiment [3] (setting [8]), 48%; in experiment [3] (at 50.0 µM), 66.5%; in experiment [4] (setting [7]), 46%; in experiment [4] (setting [8]) it was 72% (active); in experiment [4] (at 50.0 µM) it was 70.5% (active). Also, the growth inhibition in experiment [5] (setting [7]) was 16%; in experiment [5] (setting [8]), 64%; in experiment [5] (at 50.0 µM), 59.6%; in experiment [6] (setting [7]), -1%; in experiment [6] (setting [8]), 77% (active); in experiment [6] (at 50.0 µM), 53.5%.

With `COC(=O)c1cc(=O)n(-c2ccccc2OC)c(SC)n1`, the growth inhibition in experiment [1] (setting [7]) was 2%; in experiment [1] (setting [8]), 83% (active); in experiment [1] (at 50.0 µM) it was 89.5% (active); in experiment [2] (setting [7]), -1%; in experiment [2] (setting [8]), 73% (active); in experiment [2] (at 50.0 µM) it was 89% (active). Besides, the growth inhibition in experiment [3] (setting [7]) is 8%; in experiment [3] (setting [8]), 87% (active); in experiment [3] (at 50.0 µM), 92.5% (active); in experiment [4] (setting [7]), -8%; in experiment [4] (setting [8]), 67%; in experiment [4] (at 50.0 µM) it was 49.4%. Further, the growth inhibition in experiment [5] (setting [7]) was -5%; in experiment [5] (setting [8]), 58%; in experiment [5] (at 50.0 µM), 94.8% (active); in experiment [6] (setting [7]) it was -2%; in experiment [6] (setting [8]), 79% (active); in experiment [6] (at 50.0 µM), 98.1% (active).

For `CNc1ccc(N)cc1`, the growth inhibition in experiment [1] (setting [7]) was 6%; in experiment [1] (setting [8]), -9%; in experiment [1] (at 50.0 µM), -15.1%; in experiment [2] (setting [7]), -2%; in experiment [2] (setting [8]), -5%; in experiment [2] (at 50.0 µM), 21.6%. The growth inhibition in experiment [3] (setting [7]) was -8%; in experiment [3] (setting [8]), -2%; in experiment [3] (at 50.0 µM), -3.85%; in experiment [4] (setting [7]), 5%; in experiment [4] (setting [8]), 1%; in experiment [4] (at 50.0 µM), 26.4%. For the same molecule, the growth inhibition in experiment [5] (setting [7]) was 9%; in experiment [5] (setting [8]), 8%; in experiment [5] (at 50.0 µM), 7.1%; in experiment [6] (setting [7]), 0%; in experiment [6] (setting [8]), -5%; in experiment [6] (at 50.0 µM) it was -15.2%.

For `CCCCCCC(O)C(CO)CCCCC` (stereo not given), the growth inhibition is 0% in experiment [1] (setting [7]); 97% (active) in experiment [1] (setting [8]); 98% (active) in experiment [1] (at 50.0 µM); -2% in experiment [2] (setting [7]); 96% (active) in experiment [2] (setting [8]); 98% (active) in experiment [2] (at 50.0 µM). The growth inhibition was 1% in experiment [3] (setting [7]); 62% in experiment [3] (setting [8]); 45.5% in experiment [3] (at 50.0 µM); 5% in experiment [4] (setting [7]); 97% (active) in experiment [4] (setting [8]); 98.8% (active) in experiment [4] (at 50.0 µM). The growth inhibition is 0% in experiment [5] (setting [7]); 97% (active) in experiment [5] (setting [8]); 98.2% (active) in experiment [5] (at 50.0 µM); -2% in experiment [6] (setting [7]); 92% (active) in experiment [6] (setting [8]); 98.5% (active) in experiment [6] (at 50.0 µM).

Regarding `O=C(Cc1ccccc1)c1ccc(O)c(F)c1`, the growth inhibition is 4% in experiment [1] (setting [7]); 79% (active) in experiment [1] (setting [8]); 87.3% (active) in experiment [1] (at 50.0 µM); 6% in experiment [2] (setting [7]); 85% (active) in experiment [2] (setting [8]); 77.5% (active) in experiment [2] (at 50.0 µM). Besides, the growth inhibition in experiment [3] (setting [7]) was 6%; in experiment [3] (setting [8]), 72% (active); in experiment [3] (at 50.0 µM), 80.2% (active); in experiment [4] (setting [7]), 4%; in experiment [4] (setting [8]), 68%; in experiment [4] (at 50.0 µM), 72.4% (active). Moreover, the growth inhibition was 7% in experiment [5] (setting [7]); 88% (active) in experiment [5] (setting [8]); 82.5% (active) in experiment [5] (at 50.0 µM); 7% in experiment [6] (setting [7]); 84% (active) in experiment [6] (setting [8]); 83.7% (active) in experiment [6] (at 50.0 µM).

For the molecule `OC(CCl)COc1c(Cl)c(Cl)c(Cl)c(Cl)c1Cl` (stereo not given), the growth inhibition in experiment [1] (setting [7]) is -3%; in experiment [1] (setting [8]) it was 7%; in experiment [1] (at 50.0 µM) it was -1%; in experiment [2] (setting [7]), -1%; in experiment [2] (setting [8]), 10%; in experiment [2] (at 50.0 µM), 4.55%. Besides, the growth inhibition is -4% in experiment [3] (setting [7]); 3% in experiment [3] (setting [8]); 93% (active) in experiment [3] (at 50.0 µM); 2% in experiment [4] (setting [7]); 9% in experiment [4] (setting [8]); -32.7% in experiment [4] (at 50.0 µM). Further, the growth inhibition in experiment [5] (setting [7]) is 0%; in experiment [5] (setting [8]) it was 16%; in experiment [5] (at 50.0 µM) it was 11.4%; in experiment [6] (setting [7]), -3%; in experiment [6] (setting [8]), 5%; in experiment [6] (at 50.0 µM) it was 13.6%.

As for `COc1cc(/C=C2/SC(=S)NC2=O)cc(OC)c1O`, the growth inhibition in experiment [1] (setting [7]) is -18%; in experiment [1] (setting [8]), 29%; in experiment [1] (at 50.0 µM), 46.4%; in experiment [2] (setting [7]), 3%; in experiment [2] (setting [8]), 49%; in experiment [2] (at 50.0 µM), 30.9%. Besides, the growth inhibition was 1% in experiment [3] (setting [7]); 42% in experiment [3] (setting [8]); 71.4% (active) in experiment [3] (at 50.0 µM); -25% in experiment [4] (setting [7]); 20% in experiment [4] (setting [8]); -1.6% in experiment [4] (at 50.0 µM). Besides, the growth inhibition in experiment [5] (setting [7]) is -24%; in experiment [5] (setting [8]), 22%; in experiment [5] (at 50.0 µM), 42.6%; in experiment [6] (setting [7]), -1%; in experiment [6] (setting [8]), 19%; in experiment [6] (at 50.0 µM) it was 41.2%.

Consider `COc1ccc(C2C3=C(CCCC3=O)Oc3cc4c(cc32)OCO4)cc1` (stereo not given), for which the growth inhibition in experiment [1] (setting [7]) is 2%; in experiment [1] (setting [8]) it was 68%; in experiment [1] (at 50.0 µM) it was 98% (active); in experiment [2] (setting [7]), 5%; in experiment [2] (setting [8]), 76% (active); in experiment [2] (at 50.0 µM) it was 96.7% (active). The growth inhibition in experiment [3] (setting [7]) is -6%; in experiment [3] (setting [8]), 64%; in experiment [3] (at 50.0 µM) it was 97.3% (active); in experiment [4] (setting [7]), 22%; in experiment [4] (setting [8]), 67%; in experiment [4] (at 50.0 µM) it was 96.3% (active). For the same molecule, the growth inhibition is -2% in experiment [5] (setting [7]); 79% (active) in experiment [5] (setting [8]); 95.9% (active) in experiment [5] (at 50.0 µM); 0% in experiment [6] (setting [7]); 91% (active) in experiment [6] (setting [8]); 98.2% (active) in experiment [6] (at 50.0 µM).

In the case of `Fc1ccc(CN2COc3c(cc(Cl)c4cccnc34)C2)cc1`, the growth inhibition in experiment [1] (setting [7]) was 9%; in experiment [1] (setting [8]) it was 97% (active); in experiment [1] (at 50.0 µM) it was 99.2% (active); in experiment [2] (setting [7]), 1%; in experiment [2] (setting [8]) it was 97% (active); in experiment [2] (at 50.0 µM) it was 99.6% (active). Moreover, the growth inhibition in experiment [3] (setting [7]) was 2%; in experiment [3] (setting [8]), 99% (active); in experiment [3] (at 50.0 µM) it was 99.6% (active); in experiment [4] (setting [7]), -8%; in experiment [4] (setting [8]) it was 98% (active); in experiment [4] (at 50.0 µM) it was 99.3% (active). Moreover, the growth inhibition is -5% in experiment [5] (setting [7]); 99% (active) in experiment [5] (setting [8]); 99.5% (active) in experiment [5] (at 50.0 µM); 11% in experiment [6] (setting [7]); 99% (active) in experiment [6] (setting [8]); 99.5% (active) in experiment [6] (at 50.0 µM).
